PubChem BioAssay (EPA / NIEHS)
Some structures have more than one record in an assay (separate samples or runs), and their calls can disagree. Active and inactive are the calls of the source. How the source made its calls: active means hit-call score of the fitted dose curve at least 0.9, where 1 is the maximum; inactive means score below 0.9.

Test: ATG_TA_CIS: Attagene CIS-FACTORIAL HepG2 Assay for human TA Basal Promoter (AID 2282964)
Details: HepG2 Attagene CIS-factorial TA basal promoter reporter; actives raise or lower the signal
Procedure: ATG_CIS is a cell-based, multiplexed-readout assay that uses HepG2, a human liver cell line, with measurements taken at 24 hours after chemical dosing in a 24-well plate.ATG_TA_CIS is one of 52 assay component(s) measured or calculated from the ATG_CIS assay. It is designed to make measurements of mRNA induction, a form of inducible reporter, as detected with fluorescence intensity signals by Reverse transcription polymerase chain reaction (RT-PCR) and Capillary electrophoresis technology.Data from the assay component ATG_TA_CIS was analyzed into 1 assay endpoint. This assay endpoint, ATG_TA_CIS, was analyzed with bidirectional fitting relative to DMSO as the negative control and baseline of activity. Using a type of inducible reporter, measures of mRNA for gain or loss-of-signal activity can be used to understand the background control at the transcription factor-level as they relate to the gene . Furthermore, this assay endpoint can be referred to as a secondary readout, because this assay has produced multiple assay endpoints where this one serves a background control function. To generalize the intended target to other relatable targets, this assay endpoint is annotated to the background measurement intended target family, where the subfamily is internal marker.
Human liver HepG2 cells are transiently transfected with multiple reporter transcription units (MRTUs) in 6-well plates using FuGene 6 reagent (Roche; 3 ml FuGene/1 mg DNA). The MRTU constructs are regulated by a cis-regulating element (promoter). […] A major difference between the CIS and TRANS system is that in CIS activities of endogenous TFs are measured, whereas the TRANS assay evaluates changes in activities of exogenous, chimeric NR-Gal4 proteins. […] At the end of 24 hour incubation, total RNA was isolated using TriZol reagent (Invitrogen). The isolated RNA is then reverse-transcribed using oligo(dT) primer and Mo-MLV reverse transcriptase (Invitrogen) with DNAse I (Ambion) treatment for 30 min. The one-tenth of the produced cDNA was amplified by PCR using Taq DNA polymerase (Invitrogen) and two reporter sequence-specific primers. The PCR products were fluorescently labeled by primer extension with 6-arboxyfluorescein (6-FAM) 5'-labeled reporter sequence-specific primer (2 min at 95 C, 20 s at 68 C and 10 min at 72 C) and these products were digested with 5U of HpaI (New England Biolabs) for 2h at 37 C. The fragments were purified using Qiaquick PCR columns (Qiagen), analyzed on an ABI 3130xL genetic analyzer (Applied Biosystems) with peak positions identified by using a set of X-rhodamine (ROX)-labeled MapMarker1000 molecular weight standards (BioVentures). The raw capillary electrophoresis data was processed using Attagraph software (Attagene).

Structure (SMILES) | outcome | AC50
FC(F)(F)C(F)(F)C(F)(F)Br | inactive | 
CCc1cccc(CC)c1NC(=O)C(=O)O | inactive | 
O=C(F)C(F)(F)C(F)(F)C(F)(F)C(=O)F | inactive | 
O=C(OC(=O)C(F)(F)C(F)(F)F)C(F)(F)C(F)(F)F | inactive | 
FC(F)(F)C1(F)C(F)(F)C(F)(F)C(F)(F)C(F)(C(F)(F)F)C1(F)F (stereo not given) | inactive | 
CCCCCCCC(OC)OC | inactive | 
CC1=NN(c2ccccc2)C(=O)C1 | inactive | 
CCOC=O | inactive | 
CCCCCCCCCC=CCC1CC(=O)OC1=O (stereo not given) | inactive | 
NS(=O)(=O)O | inactive | 
COCC1CCC(CO)CC1 (stereo not given) | inactive | 
O=P(O)(O)CCC(F)(F)C(F)(F)C(F)(F)C(F)(F)C(F)(F)C(F)(F)F | inactive | 
O=CC(F)(F)C(F)(F)C(F)(F)C(F)F | inactive | 
FCOC(C(F)(F)F)C(F)(F)F | inactive | 
C=COC(=O)C(C)(C)CCCCCC | inactive | 
C[N+](C)(CCCNS(=O)(=O)CCC(F)(F)C(F)(F)C(F)(F)C(F)(F)C(F)(F)C(F)(F)F)CC(=O)[O-] | inactive | 
CC(O)COc1ccccc1 (stereo not given) | inactive | 
Cc1cc(Cc2cc(C)cc(C(C)(C)C)c2O)c(O)c(C(C)(C)C)c1 | inactive | 
FC(OC(F)(F)C(F)(F)C(F)(F)F)C(F)(F)F (stereo not given) | inactive | 
Brc1ccc(Oc2ccc(Br)cc2Br)cc1 | inactive | 

Structure (SMILES) | outcome | AC50
FC1(F)C=CC(F)(F)C1(F)F | inactive | 
O=C(Nc1ccc(Cl)c(Cl)c1)c1cc(Cl)cc(Cl)c1O | inactive | 
CCOC(C)=O | inactive | 
NNc1nc(-c2ccc([N+](=O)[O-])cc2)cs1 | inactive | 
CC(C)[C@@H]1CC[C@@H](C)C[C@H]1O | inactive | 
C=CC(F)(F)C(F)(F)C(F)(F)C(F)(F)F | inactive | 
CN(C)c1ccc(C(=C2C=CC(=[N+](C)C)C=C2)c2ccccc2)cc1 | inactive | 0.752 µM (active)
C=CCOCC(CO)(CO)CO | inactive | 
C=CC(=O)OCC(CO)(COCC(COC(=O)C=C)(COC(=O)C=C)COC(=O)C=C)COC(=O)C=C | inactive | 
CCCCC(CC)C(=O)O (stereo not given) | inactive | 
NCCN | inactive | 
CCC(C)c1nccnc1OC (stereo not given) | inactive | 
CCC1CO1 (stereo not given) | inactive | 
CCCCCCCCCCCC(=O)O | inactive | 
CCCCCCCCCCCCCC[n+]1ccccc1 |  | 8.99 µM (active)
CCCCC=O | inactive | 
OCCN1CN(CCO)CN(CCO)C1 | inactive | 
N=C(N)c1ccc(OCCCCCOc2ccc(C(=N)N)cc2)cc1 |  | 59 µM (active)
CC(C)(c1ccc(Oc2ccc(N)cc2)cc1)c1ccc(Oc2ccc(N)cc2)cc1 | inactive | 
